{
  "source": "PubChem BioAssay (NCATS)",
  "note": "Inconclusive results are not listed. Entries that show only a call come without a potency. Activity calls are given as the source filed them. Calls come from the whole dose curve; as a rule, active = well fitted inhibition curve with a large enough effect; inconclusive = small, poorly fitted or top-dose-only effect; inactive = flat fitted curve, though single readings scatter.",
  "data": [
    {"molecular_target": "Glutathione peroxidase 1 (Homo sapiens) (UniProt P07203)", "sequence (P07203 whole entry, looked up)": "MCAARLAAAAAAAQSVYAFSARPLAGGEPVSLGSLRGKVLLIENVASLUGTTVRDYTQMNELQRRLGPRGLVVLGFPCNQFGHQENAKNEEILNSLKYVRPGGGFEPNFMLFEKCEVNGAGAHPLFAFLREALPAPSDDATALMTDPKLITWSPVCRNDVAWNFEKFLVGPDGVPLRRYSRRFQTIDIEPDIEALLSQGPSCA", "test": "Primary qHTS Assay for Inhibitors of Recombinant Selenoprotein Glutathione Peroxidase 1 (GPX1) (AID 1845191); note: nearly all actives have a fitted effect of over 65% in size", "settings": "recombinant GPX1, GR-coupled NADPH fluorescence, 15 min; series mostly up to 48.8 µM", "in_short": "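10 nM GPX1 + cpd, 30 min RT; start w/ 1 mM GSH, 0.5 mM cumene hydroperoxide, 0.5 mM NADPH, 100 nM GR, 0.01% BSA; buffer 50 mM Tris-HCl pH 7.5, 2 mM EDTA, 150 mM NaCl; Fl 340/450, 0 & 15 min.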", "values": [
      {"compound": "COc1cc(/C=C/C(=O)OC2CC(OC(C)=O)C(OC(C)=O)C3C2CCC2C(=O)OC(c4ccoc4)CC23C)ccc1O[C@@H]1O[C@H](CO)[C@@H](O)[C@H](O)[C@H]1O", "note": "(stereo partly specified)", "Potency": "inactive"},
      {"compound": "COC(=O)C1=C[C@@H](O)[C@@H](O)[C@H](O[C@@H]2O[C@H](COC(=O)/C=C/c3ccccc3)[C@@H](O)[C@H](O)[C@H]2O)C1", "Potency": "inactive"},
      {"compound": "COc1c2c(c(C)c3c1C(=O)OC3)O[C@@]1(C)C[C@@H](O)[C@]34O[C@](OC)(CC[C@]3(C)[C@H]1C2)OC4(C)C", "Potency": "inactive"},
      {"compound": "CC/C=C\\C[C@H]1C(=O)C=C[C@@H]1CCCCCCCC(=O)O", "Potency": "inactive"},
      {"compound": "COC1=CC(=O)O[C@@H](/C=C/c2ccccc2)[C@@H]1O", "Potency": "inactive"},
      {"compound": "C=C1C(=O)O[C@H]2[C@H]1[C@@H](OC(=O)C(C)CO)C[C@@]1(C)[C@H](O)CCC(=O)[C@H]21", "note": "(stereo partly specified)", "Potency": "inactive"},
      {"compound": "CCOC(=O)c1c(C)nn(-c2cccc([N+](=O)[O-])c2)c1C", "Potency": "inactive"},
      {"compound": "C=C[C@H]1[C@H](O[C@@H]2O[C@H](CO[C@@H]3OC[C@](O)(CO)[C@H]3O)[C@@H](O)[C@H](O)[C@H]2O)OC=C2C(=O)OCC[C@H]21", "Potency": "inactive"},
      {"compound": "O=c1c2cccnc2n(-c2cccc([N+](=O)[O-])c2)c(=O)n1Cc1ccncc1", "Potency": "inactive"},
      {"compound": "O=C(OCC12OC1C=CC(OC(=O)c1ccccc1)C2O)c1ccccc1", "note": "(stereo unspecified)", "Potency": "inactive"},
      {"compound": "COc1cc([C@H]2OC[C@]3(OC(C)=O)[C@@H](c4ccc(O[C@@H]5O[C@H](CO)[C@@H](O)[C@H](O)[C@H]5O)c(OC)c4)OC[C@H]23)ccc1O", "Potency": "inactive"}
    ]}
  ]
}
